Several values for one entry are separate records, joined by “and”; a condition that tells them apart may be missing. Identical values can stand only once. Inconclusive results are not listed. Entries that show only a call come without a potency. More than one record can exist for a structure, and the calls need not agree. Activity calls are given as the source filed them. The call rests on the fitted dose curve; in most records, active means well fitted inhibition curve with a large enough effect; inconclusive means small, poorly fitted or top-dose-only effect; inactive means flat fitted curve, though single readings scatter.
Potency means the concentration at half of the fitted maximal effect.

The target of this test is Glutathione peroxidase 1 (Homo sapiens) (UniProt P07203). Put plainly: Primary qHTS Assay for Inhibitors of Recombinant Selenoprotein Glutathione Peroxidase 1 (GPX1) (AID 1845191). Further: nearly all actives have a fitted effect of over 65% in size. The settings on record: recombinant GPX1, GR-coupled NADPH fluorescence, 15 min; series mostly up to 48.8 µM. A digest of the protocol: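 GR-coupled readout: NADPH consumption tracked by fluorescence, ex 340/em 450 nm, at t=0 and after 15 min at RT. Final mix 10 nM GPX1, 1 mM GSH, 0.5 mM CHP, 0.5 mM NADPH, 100 nM GR, 0.01% BSA, following 30 min enzyme–compound preincubation.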
Sequence of Glutathione peroxidase 1 (Homo sapiens) (P07203 whole entry, looked up): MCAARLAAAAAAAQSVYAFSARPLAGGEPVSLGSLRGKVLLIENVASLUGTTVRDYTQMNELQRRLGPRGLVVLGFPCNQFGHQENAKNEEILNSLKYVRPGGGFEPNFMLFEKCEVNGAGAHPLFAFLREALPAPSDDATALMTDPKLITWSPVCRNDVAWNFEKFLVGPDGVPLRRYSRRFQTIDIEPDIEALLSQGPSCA
For orientation: qHTS replaces the single test concentration by a dilution series.
With `CC(C)(C)COc1ccc(-n2cc(C(=O)O)cn2)cc1C#N`, the Potency entry is “inactive”.

Regarding `CC(=O)Nc1ccc([C@H](C)C(=O)Nc2ncc(C(C)C)s2)cc1`, the Potency entry is “inactive”.

For the molecule `c1cc(-c2sc(-c3ccncc3)c(-c3ccncc3)c2-c2ccncc2)ccn1`, the Potency entry was “inactive”.

Consider `NC(=O)c1cccc(-c2cc(Nc3ccc(OC(F)(F)F)cc3)ncn2)c1`, for which the Potency entry is “inactive”.

As to `CC(C)C(=O)Nc1ncc(-c2cc(C(F)F)nn2-c2c(Cl)cccc2Cl)s1`, the Potency result was “inactive”.

`COc1ccc(-c2cc(=O)c3c(O)cc(O)cc3o2)cc1O`: the Potency entry was “inactive”.

`CCOC(=O)C1=C(N)Oc2ccc(Br)cc2C1C(C#N)C(=O)OCC` (stereo unspecified): the Potency entry is “inactive”.

Regarding `Clc1cc(Cl)cc(CNc2ncncc2-c2ccc3c(c2)OCO3)c1`, the Potency entry is “inactive”.

As for `COCCOC(=O)C1=C(C)NC2=C(C(=O)CC(c3ccccc3OC)C2)C1c1cccc(O)c1` (stereo unspecified), the Potency result was “inactive”.

For the molecule `c1ccc2c(-c3cnn4cc(-c5ccc(N6CCNCC6)cc5)cnc34)ccnc2c1`, the Potency result is “inactive”.

For the molecule `COc1ncc(-c2ccc3nccc(-c4ccnnc4)c3c2)cc1NS(=O)(=O)c1ccc(F)cc1F`, the Potency result is “inactive”.

With `CNC(=O)c1ccc2cc(C3(O)CCn4cncc43)ccc2c1` (stereo unspecified), the Potency entry is “inactive”.

Turning to `CN[C@@H](C)C(=O)N[C@H]1CN(C(=O)CC(C)C)CC[C@H]2CC[C@@H](C(=O)NC(c3ccccc3)c3ccccc3)N2C1=O`, the Potency entry was “inactive”.

Regarding `OC[C@@H](O)[C@H](O)[C@H](O)[C@@H](O)CO`, the Potency entry was “inactive”.

Turning to `CC(C)[C@H](CO)Nc1nc(Nc2ccc(C(=O)O)c(Cl)c2)c2ncn(C(C)C)c2n1`, the Potency entry was “inactive”.

As to `O=C1C(Cl)=C(NCCN2CCOCC2)C(=O)c2ncccc21`, the Potency was 9.16 µM (active).

With `O=C(Nc1c(Cl)cncc1Cl)c1ccc(OC(F)F)c(OCC2CC2)c1`, the Potency result was “inactive”.

Turning to `CC(C)(C)c1cc(C(=O)O)c(NC(=O)Nc2ccc3[nH]ncc3c2)s1`, the Potency result was “inactive”.

On to `COc1cccc([C@@H](C)NCCCc2ccccc2Cl)c1`, for which the Potency result is “inactive”.

As for `CCCCCNC(=O)N1CCC(CN(Cc2ccc(Cl)cc2)Cc2ccc([N+](=O)[O-])s2)C1` (stereo unspecified), the Potency is 2.05 µM (active).

Consider `CC(=O)Oc1cc2c(s1)CCN(C(C(=O)C1CC1)c1ccccc1F)C2` (stereo unspecified), for which the Potency is 16.1 µM (active) and inactive and 20.2 µM (active).

Turning to `CC#CCn1c(N2CCC[C@@H](N)C2)nc2c1c(=O)n(Cc1nc(C)c3ccccc3n1)c(=O)n2C`, the Potency entry was “inactive”.

For the molecule `O=c1cc(-c2cccc3c2Sc2ccccc2S3)oc(N2CCOCC2)c1`, the Potency result is “inactive”.

For `CCOC(CN1C(=O)[C@](CC(=O)Nc2ccc(C)cc2)(NC(=O)Nc2ccc(C)cc2)c2ccccc21)OCC`, the Potency entry is “inactive”.

For the molecule `O=C(NCc1ccccc1)c1csc(Nc2ccncn2)n1`, the Potency entry was “inactive”.

For the molecule `Cc1ccc(Nc2cc(-c3cccc(N4C(=O)c5ccccc5C4=O)c3)ncn2)cc1NS(C)(=O)=O`, the Potency entry was “inactive”.

As for `C=C1C(=O)[C@@]23C(CC[C@@H]1[C@H]2O)[C@@]12CO[C@]3(O)[C@@H](O)[C@@H]1C(C)(C)CC[C@@H]2O` (stereo partly specified), the Potency result was “inactive”.

Take `N#Cc1ccc(NC(=O)Nc2ccccc2Br)c2n[nH]nc12`: the Potency result was “inactive”.

With `O=c1[nH]cnc2c1ncn2[C@H]1CC[C@@H](CO)O1`, the Potency result is “inactive”.

`COCCOc1nc(-c2ccc(Cl)c(Cl)c2)n(-c2ccc(NC(=O)CCl)cc2)n1`: the Potency entry is “inactive”.

As to `CNC1CCC(N(Cc2cccc(-c3ccncc3)c2)C(=O)c2sc3c(F)ccc(F)c3c2Cl)CC1` (stereo unspecified), the Potency result was “inactive”.

For `O=c1cc(-c2ccccc2)oc2cc(O)cc(O)c12`, the Potency result is “inactive”.

As for `Oc1ccc(C2CCN(c3ccnc4ccccc34)CC2)cc1O`, the Potency entry was “inactive”.

As for `CC(C)n1cnc2c(NCCCCCCNC(=O)OC(C)(C)C)nc(NCCO)nc21`, the Potency result is “inactive”.

`Cc1ccc(C(=O)Nc2cccc(C(F)(F)F)c2)cc1Nc1nc(-c2cccnc2)nc2c1cnn2C`: the Potency result was “inactive”.

Turning to `O=C(CCCCCCC(=O)Nc1ccccc1)NO`, the Potency entry is “inactive”.

(Values after PubChem BioAssay (NCATS).)
